Source: PubChem BioAssay (NCI)
This is part of a sample that, as a whole, favours compounds with a hit. Of some 83,000 tested, about 20% had one in any assay.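 Method: cells in 96-well plates; compound added at one concentration; 48 h incubation; percent growth measured; values under 10 scored active.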 Calls of active or inactive are those of the source.

Columns and labels:
Test in all cases: NCI-60 one-dose screen, 48 h (100 = growth as untreated, 0 = no growth, -100 = all killed)
Conditions in all cases: 10 µM unless noted
NCI-H23 lung = tested on: NCI-H23 lung
NCI-H226 lung = tested on: NCI-H226 lung
NCI-H322M lung = tested on: NCI-H322M lung
HOP-62 NSCLC = tested on: HOP-62 NSCLC
NCI-H460 lung = tested on: NCI-H460 lung
HOP-92 NSCLC = tested on: HOP-92 NSCLC
NCI-H522 lung = tested on: NCI-H522 lung
A549/ATCC NSCLC = tested on: A549/ATCC NSCLC
786-0 renal = tested on: 786-0 renal
COLO 205 colon = tested on: COLO 205 colon
DU-145 prostate = tested on: DU-145 prostate
K-562 leukemia = tested on: K-562 leukemia
MALME-3M melanoma = tested on: MALME-3M melanoma
MDA-MB-231 breast = tested on: MDA-MB-231 breast
RXF 393 renal = tested on: RXF 393 renal
SF-268 CNS = tested on: SF-268 CNS
SF-295 CNS = tested on: SF-295 CNS
SF-539 CNS = tested on: SF-539 CNS
UACC-257 melanoma = tested on: UACC-257 melanoma
M14 melanoma = tested on: M14 melanoma

Measured: growth

Cn1c(/C=C/[N+](=O)[O-])cc2ccccc21
inactive: NCI-H322M lung 105% | HOP-62 NSCLC 76.7% | NCI-H460 lung 62.7% | HOP-92 NSCLC 84% | NCI-H522 lung 70.5% | A549/ATCC NSCLC 48% | 786-0 renal 75.7% | COLO 205 colon 12.5% | MALME-3M melanoma 91.4% | MDA-MB-231 breast 63% | SF-268 CNS 93.4% | SF-295 CNS 40.4%
active: NCI-H23 lung -24.5% | NCI-H226 lung 4.78% | DU-145 prostate -8.11% | K-562 leukemia 7.24% | RXF 393 renal -97.1% | SF-539 CNS -53.4% | UACC-257 melanoma -5.1% | M14 melanoma -70.1%

COC(=O)c1ccc2c(c1)c1c(C)c3ccncc3c(C)c1n2C
active: NCI-H460 lung 8.82% | NCI-H522 lung 6.4% | A549/ATCC NSCLC 7.22% | COLO 205 colon 2.15% | K-562 leukemia 8.47% | MALME-3M melanoma 5.36% | UACC-257 melanoma 1.45%
inactive: NCI-H23 lung 24.1% | NCI-H226 lung 25% | NCI-H322M lung 33.6% | HOP-62 NSCLC 24% | HOP-92 NSCLC 18.7% | 786-0 renal 28.5% | DU-145 prostate 22.7% | MDA-MB-231 breast 25.1% | RXF 393 renal 17.5% | SF-268 CNS 26.3% | SF-295 CNS 24.1% | SF-539 CNS 31.9% | M14 melanoma 30.8%

CCOC(=O)c1c2c(n3ccccc13)C(=O)c1ncccc1C2=O
inactive: NCI-H322M lung 11.4% | HOP-92 NSCLC 28.4% | COLO 205 colon 20.7% | K-562 leukemia 11.2% | MALME-3M melanoma 18.1% | MDA-MB-231 breast 13.4% | RXF 393 renal 25% | SF-268 CNS 20% | SF-295 CNS 22.3%
active: NCI-H23 lung 4.7% | NCI-H226 lung 9.64% | HOP-62 NSCLC -11.7% | NCI-H460 lung 1.12% | NCI-H522 lung -22.2% | A549/ATCC NSCLC 8.27% | 786-0 renal 2.37% | DU-145 prostate 8.05% | SF-539 CNS -2.14% | UACC-257 melanoma -3.95% | M14 melanoma -37.6%

COc1cc(OC)cc(C2C(C#N)=C(N)Oc3c2ccc2ccc(O)cc32)c1 (stereo not given)
inactive: NCI-H23 lung 14.9% | NCI-H226 lung 38.2% | NCI-H322M lung 30.9% | HOP-62 NSCLC 23.3% | HOP-92 NSCLC 13.4% | 786-0 renal 12.7% | DU-145 prostate 10.9% | MALME-3M melanoma 39.3% | MDA-MB-231 breast 10.9% | RXF 393 renal 24.1% | SF-268 CNS 15.9% | SF-295 CNS 22.9% | UACC-257 melanoma 69.4%
active: NCI-H460 lung 3.85% | NCI-H522 lung 1.5% | A549/ATCC NSCLC 6.38% | COLO 205 colon -42% | K-562 leukemia 6.22% | SF-539 CNS -9% | M14 melanoma 5.6%

Cc1ccc(Nc2nc(-c3ccc(F)cc3)c(C#N)c(=O)n2C)cc1
inactive: NCI-H23 lung 66.7% | NCI-H226 lung 64% | NCI-H322M lung 74.8% | HOP-62 NSCLC 50.9% | NCI-H460 lung 84.5% | NCI-H522 lung 49.7% | A549/ATCC NSCLC 61.7% | 786-0 renal 67.5% | COLO 205 colon 66.8% | DU-145 prostate 72.7% | K-562 leukemia 97.6% | MALME-3M melanoma 45.8% | MDA-MB-231 breast 23.4% | RXF 393 renal 50.2% | SF-268 CNS 66.5% | SF-295 CNS 79.1% | SF-539 CNS 64.8% | UACC-257 melanoma 74.5% | M14 melanoma 77.9%
active: HOP-92 NSCLC 0.0271%

COc1cc(C(=O)c2c(N)ncn2-c2ccccc2)cc(OC)c1OC
inactive: NCI-H23 lung 101% | NCI-H226 lung 84% | NCI-H322M lung 104% | HOP-62 NSCLC 77.1% | NCI-H460 lung 106% | HOP-92 NSCLC 96.2% | NCI-H522 lung 50.5% | A549/ATCC NSCLC 106% | 786-0 renal 88.7% | COLO 205 colon 97.4% | DU-145 prostate 100% | K-562 leukemia 76.4% | MALME-3M melanoma 106% | MDA-MB-231 breast 103% | RXF 393 renal 86.8% | SF-268 CNS 101% | SF-295 CNS 91% | SF-539 CNS 87% | UACC-257 melanoma 109% | M14 melanoma 96.1%

O=C(CCCCCCN1CC(=O)N2[C@@H](C3CCCCC3)c3[nH]c4ccccc4c3C[C@H]2C1=O)NO
inactive: NCI-H23 lung 72.2% | NCI-H226 lung 97.1% | NCI-H322M lung 79% | HOP-62 NSCLC 65.9% | NCI-H460 lung 61.1% | HOP-92 NSCLC 59.1% | NCI-H522 lung 39.9% | A549/ATCC NSCLC 86.5% | 786-0 renal 88% | COLO 205 colon 62.9% | DU-145 prostate 80% | K-562 leukemia 31.1% | MALME-3M melanoma 37.5% | MDA-MB-231 breast 82.9% | RXF 393 renal 65.2% | SF-268 CNS 106% | SF-295 CNS 89.2% | SF-539 CNS 69.3% | UACC-257 melanoma 54.1% | M14 melanoma 63.8%

COc1cc(/C=C/c2cc(/C=C/c3ccc(O)c(OC)c3)n(C(=O)Nc3ccc(F)cc3)n2)ccc1O
inactive: NCI-H23 lung 10.7% | NCI-H226 lung 15.9% | NCI-H322M lung 27.3% | HOP-62 NSCLC 30.2% | A549/ATCC NSCLC 12% | MDA-MB-231 breast 33.6% | SF-268 CNS 20.1% | UACC-257 melanoma 13.7%
active: NCI-H460 lung 8.35% | HOP-92 NSCLC -3.45% | NCI-H522 lung -6.04% | 786-0 renal -6.9% | COLO 205 colon 8.73% | DU-145 prostate 6.78% | K-562 leukemia 0.22% | MALME-3M melanoma 9.15% | RXF 393 renal -43.8% | SF-295 CNS -21.6% | SF-539 CNS 3.68% | M14 melanoma 2.69%
